Source: PubChem BioAssay AID485341 (National Center for Advancing Translational Sciences (NCATS), 2010)
Among all 330,000 compounds or so, about 1,700 (0.52%) were called active. Where a call stands in place of a potency, no number is given. Calls follow the shape of the dose curve; as a rule, active = well fitted inhibition curve with a large enough effect; inconclusive = small, poorly fitted or top-dose-only effect; inactive = no such curve, though single readings can be large or run the other way. Many of the other results were omitted from the sample, so actives are more common in it than they were.
Also: nearly all actives have a fitted effect of over 20% in size.
Potency is read from the fitted curve at half-maximal effect.

What follows are compounds tested against Beta-lactamase (Escherichia coli (strain K12)) (UniProt P00811) (assay: qHTS Inhibitors of AmpC Beta-Lactamase (assay without detergent)). Details: AmpC nitrocefin hydrolysis, absorbance 480 nm, 0.0001% Triton; series mostly up to 57.1 µM.
Beta-lactamase (Escherichia coli (strain K12)), sequence (P00811 whole entry, looked up): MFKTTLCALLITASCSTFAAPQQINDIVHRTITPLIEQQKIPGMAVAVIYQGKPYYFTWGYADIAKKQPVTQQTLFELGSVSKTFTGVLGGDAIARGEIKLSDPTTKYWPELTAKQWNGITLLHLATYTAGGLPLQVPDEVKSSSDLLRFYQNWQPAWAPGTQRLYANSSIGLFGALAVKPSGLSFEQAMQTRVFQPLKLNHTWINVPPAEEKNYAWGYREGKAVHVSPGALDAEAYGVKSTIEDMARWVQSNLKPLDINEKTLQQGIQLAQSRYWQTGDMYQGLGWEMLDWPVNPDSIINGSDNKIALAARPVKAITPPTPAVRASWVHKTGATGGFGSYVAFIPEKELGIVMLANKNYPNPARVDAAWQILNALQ
Protocol: NIH Molecular Libraries Probe Production Network [MLPCN] NIH Chemical Genomics Center [NCGC] Assay Provider: Professor Brian Shoichet, UCSF Assay Overview: This aggregation profiling approach exploits the sensitivity of aggregate formation to detergent. Inhibition of b-lactamase is measured in the presence and absence of 0.01% Triton X-100. This particular assay had the prescence of 0.01% Triton X-100. See Pubchem assay "Promiscuous and Specific Inhibitors of AmpC Beta-Lactamase (assay without detergent)" for related screen. Compounds that inhibit only in the absence of detergent are considered likely promiscuous aggregators. A screen of 1,030 compounds was performed in Brian Shoichet's lab in 96-well format. AmpC activity was measured by following the absorbance at 480 nm. Nitrocefin is a chromogenic substrate: while nitrocefin is yellow (lmax 390 nm), the product of its hydrolysis is red (lmax 486 nm, 17,000 M-1). AmpC beta lactamase was provided by Shoichet Lab, UCSF.
Buffer: 20 mM phosphate buffer, pH 7.0 Triton X-100: No Detergent screen: 0.0001%, Detergent screen: 0.01%. Reagents/Controls: Buffer in columns 3 and 4 as negative control (no enzyme). 5.3 nM AmpC in columns 1, 2, 5-48. Titration of UCSF compound 9 control (from 10 mM, then 1:2) pin-transferred to column 2. Column 1 is neutral (100% activity). Assay Steps: Six uL of reagents were dispensed to 1536-well Greiner black clear bottom plates. Compounds and controls (23 nL) were transferred via Kalypsys PinTool. The plates were incubated for 15 min at room temperature, and then 2 uL of 800 uM solution of nitrocefin was added to start the reaction. The plates were immediately transferred to and read every 20 seconds for 4 min on ViewLux (Perkin-Elmer) High-throughput CCD imager using 480 nm absorbance protocol. During dispense, reagent bottles were kept submerged into 4 deg C water bath. Keywords: NIH Roadmap, MLSCN, MLI, MLSMR, qHTS, NCGC, AmpC Beta-Lactamase, Aggregation
For `Cc1ccc(NC(=O)CCCNC(=O)c2ccc(Cl)cc2)cc1S(=O)(=O)N1CCCCC1`, the Potency was “inactive”. For `O=C1CSC(=S)N1/N=C/c1ccc(O)c([N+](=O)[O-])c1`, the Potency was “inactive”. With `O=C(Cn1nc(Cc2cccnc2)c2ccccc2c1=O)NCC1COc2ccccc2O1` (stereo not drawn) the Potency was “inactive”. `Cc1cc(C(=O)COC(=O)C2CC2)c(C)n1-c1ccc(F)cc1` was tested, and the activity change, negative = inhibition was -17.5% [at 11.4 µM] (inactive). `CC1=CC2=NC(=O)CC(C)(C(=O)N(CC(=O)NC(C)(C)C)Cc3ccccc3)N2C=C1` (stereo not drawn) was tested, and the Potency was “inactive”. In the case of `CCCCN(C(=O)C1CCC1)c1c(N)n(Cc2ccccc2)c(=O)[nH]c1=O`, the Potency is reported as “inactive”. For `COc1cccc(N(CC(=O)NCc2ccccc2)C(=O)CCC(=O)Nc2nccs2)c1`, the Potency was “inactive”. `Cc1cc2ccccn2c1C(C[N+](=O)[O-])c1c(F)cccc1Cl` (stereo not drawn) was tested, and the Potency was “inactive”. In the case of `Cc1cc(=O)[nH]c(SCc2cccc(F)c2)n1`, the Potency is reported as “inactive”. In the case of `CCOC(=O)c1sc(NC(=O)CSc2nc(O)c(Cc3ccccc3)c(=O)[nH]2)nc1C`, the Potency is reported as 15.8 µM (active). In the case of `Cc1ccc(Cc2cnc(N)s2)o1`, the Potency is reported as “inactive”. For `Cc1cc(NC(=O)CSCc2nc(-c3cccc(Cl)c3)oc2C)no1`, the Potency was “inactive”. `O=C(CCc1ccccc1Cl)Nc1ccc(S(=O)(=O)Nc2nccs2)cc1` was tested, and the Potency was “inactive”. With `CC1=C[C@H]2Cc3cc(C)cc(C)c3S(=O)(=O)[C@@H]2C=C1` the Potency was “inactive”. For `CS(=O)(=O)N1CCN(C(=O)CSc2ccccc2)CC1`, the Potency was “inactive”. `COc1ccc(-c2cc(C(=O)N(C)CC(=O)Nc3ccccc3Cl)c3ccccc3n2)cc1OC` was tested, and the Potency was “inactive”. For `O=C(CSc1nnc(-c2cccs2)n1Cc1ccccc1)N1CCc2ccccc2C1`, the Potency was “inactive”. In the case of `CCN1CCN(Cc2nc3c(c(=O)n(C)c(=O)n3C)n2CC(=O)c2ccccc2)CC1`, the Potency is reported as 1.58 µM (active). For `CCCOC(=O)c1[nH]c2c(c1C)C(=O)CC(c1cc(OC)c(OC)c(OC)c1)C2` (stereo not drawn), the Potency was 2.51 µM (active). In the case of `O=c1cc(CO)oc(C(Nc2cccc(C(F)(F)F)c2)c2ccccn2)c1O` (stereo not drawn), the Potency is reported as “inactive”. With `Cc1ccc(S(=O)(=O)N2CCCC2CO)cc1` (stereo not drawn) the Potency was “inactive”. For `CC(=O)C1C(c2cccc(Oc3ccccc3)c2)NC(=O)NC1(O)C(F)(F)F` (stereo not drawn), the Potency was “inactive”. `CCN(C(=O)COC(=O)C1CCN(S(=O)(=O)c2ccc(C)c(C)c2)CC1)C1CCS(=O)(=O)C1` (stereo not drawn) was tested, and the Potency was “inactive”. In the case of `COC(=O)Nc1ccc(S(=O)(=O)N2CCN(CCN3C(=O)C4C5C=CC(C5)C4C3=O)CC2)cc1` (stereo not drawn), the Potency is reported as “inactive”. In the case of `C=CCNCCCCOc1ccccc1`, the Potency is reported as “inactive”. In the case of `CCOCCn1[nH]c2ccccc2c1=O`, the Potency is reported as “inactive”. For `O=C(NCC(c1ccco1)N1CCc2ccccc2C1)c1ccccc1Cl` (stereo not drawn), the Potency was “inactive”. With `CN(C)S(=O)(=O)c1ccc(NC(=O)COC(=O)c2n[nH]c3ccccc23)cc1` the Potency was “inactive”. In the case of `Cc1ccc(NC(=O)CC2C(=O)N(Cc3ccccc3)C(=S)N2NC(=O)c2cccc(F)c2)c(C)c1` (stereo not drawn), the Potency is reported as 31.6 µM (active). For `COc1cccc(Cn2cc(/C=N/NC(=O)c3cc(O)cc(O)c3)c3ccccc32)c1`, the Potency was 7.94 µM (active). For `CCN=C1SC(CC(=O)Nc2ccc(C)cc2)C(=O)N1CC` (stereo not drawn), the Potency was “inactive”. In the case of `CCO/C=C1\C(=O)N(c2ccc(OCC)cc2)C(=O)c2ccccc21`, the Potency is reported as “inactive”. For `CCn1c2ccccc2c2cc(NC(=O)Nc3ccc([N+](=O)[O-])cc3C)ccc21`, the Potency was “inactive”. For `CNC[C@H]1Oc2c(NC(=O)C3CCCCC3)cccc2C(=O)N([C@H](C)CO)C[C@@H]1C`, the Potency was “inactive”. In the case of `O=C(/C=C/c1ccccc1)Oc1coc(CSc2ncccn2)cc1=O`, the Potency is reported as “inactive”. With `CC(=O)Nc1ccc(NC(=O)CSc2nnc(COc3ccccc3C)n2CC2CCCO2)cc1` (stereo not drawn) the Potency was “inactive”. For `COc1ccccc1C(CNC(=O)c1cccc(S(=O)(=O)Nc2ccc(F)cc2)c1)N(C)C` (stereo not drawn), the Potency was “inactive”. `O=C(O)CCCC(=O)Nc1ccc(Oc2cccc(C(F)(F)F)c2)nc1` was tested, and the Potency was “inactive”. `CN(CCC1CCOCC1)C(=O)CC1C(=O)NCCN1Cc1cccc(F)c1` (stereo not drawn) was tested, and the Potency was “inactive”. For `Cc1ccc(CNC(=O)CC(NC(=O)c2ccccc2)c2ccccc2)cc1` (stereo not drawn), the Potency was “inactive”. For `COc1cccc(/C=N/NC(=O)c2[nH]nc3c2CCc2ccccc2-3)c1O`, the Potency was 5.62 µM (active). With `COc1ccc(NC(=O)c2sccc2SCC#N)cc1` the Potency was 4.47 µM (active). In the case of `COc1ccc(C)cc1Nc1nc(C)nc2c1oc1ccccc12`, the Potency is reported as “inactive”. `CC(=O)N1CCN(S(=O)(=O)c2c(F)cc(F)c(Cl)c2F)CC1` was tested, and the Potency was “inactive”. For `Cc1ccc2c(c1)C(c1ccccc1)N(C(=O)c1ccc(F)cc1)CC(=O)N2` (stereo not drawn), the Potency was “inactive”. For `Cc1ccc(CNC(=O)CCNS(=O)(=O)c2cccc3nonc23)cc1`, the Potency was “inactive”. With `CC(C)(C)NC(=O)NC(=O)COC(=O)Cc1c(F)cccc1Cl` the Potency was “inactive”. In the case of `O=C(Cn1cc2c(n1)CCCCC2)NCCN1CCOCC1`, the Potency is reported as “inactive”. For `CC(=NCc1ccco1)c1c(C(F)(F)F)[nH]n(-c2nc3ccccc3s2)c1=O`, the Potency was “inactive”. In the case of `COC(=O)C1=C(Nc2ccc(C)cc2)C=C(C)C(C(=O)OC)C1c1ccc(F)cc1` (stereo not drawn), the Potency is reported as “inactive”. For `COc1ccc(-c2nc(CCNC(=O)c3ccc(Br)o3)cs2)cc1`, the Potency was 44.7 µM (active). For `Cc1ccccc1C(=O)OC1OC(=O)C(Cl)=C1Nc1ccccc1` (stereo not drawn), the Potency was 6.31 µM (active). With `COCCOC(=O)c1[nH]c2c(c1C)C(=O)CC(c1ccc(OC)cc1)C2` (stereo not drawn) the Potency was “inactive”. With `Cc1c(C(=O)N(C)CCc2cnn(C)c2)oc2c(F)cccc12` the Potency was “inactive”. For `COc1cccc(CNC(=O)C2CCN(S(=O)(=O)c3cccc4cccnc34)CC2)c1`, the Potency was “inactive”. `CC(C)(C)C(=O)N(Cc1ccccc1)c1ccccn1` was tested, and the Potency was “inactive”. `CCCCn1c(SCC(=O)N2CCCC2=O)nc2cc(S(N)(=O)=O)ccc21` was tested, and the Potency was “inactive”. With `COC(=O)C1=C(Nc2ccc(OC)cc2)C=C(C)C(C(=O)OC)C1c1ccc(C)cc1` (stereo not drawn) the Potency was “inactive”. `Cn1c2c(c(=O)n(C)c1=O)C(c1cccc([N+](=O)[O-])c1)Nc1ccccc1O2` (stereo not drawn) was tested, and the Potency was “inactive”. `CCOC(=O)/C(=N\Nc1cc(Cl)ccc1Cl)N1CCN(C)CC1` was tested, and the Potency was “inactive”. `CC(C)C(=O)N1CC(=O)Nc2ccc(F)cc2C1c1ccc(F)cc1` (stereo not drawn) was tested, and the Potency was “inactive”. In the case of `N#Cc1ccccc1Sc1ccccc1C(=O)OCC(=O)NC1CCCCC1`, the Potency is reported as 35.5 µM (active). With `O=C(O)CCN=C1CCc2ccccc2N1` the Potency was “inactive”. With `CCOc1c2ccc(C(=O)NCc3ccc4c(c3)OCO4)cc2nn1C` the Potency was 0.316 µM (active). With `COc1ccccc1NC(=O)CSc1nnc(Cc2cccn2C)n1-c1ccc(F)cc1` the Potency was 1.41 µM (active). With `CCOC(=O)c1ccc(NC(=O)CS(=O)(=O)c2cn(CC)c3ccccc23)cc1` the Potency was “inactive”. With `CC1(C)C2CC=C(/C=N/NC(=O)C3CC3)C1C2` (stereo not drawn) the Potency was “inactive”. With `Cc1ccc(C(=O)NNc2ncnc3ccccc23)cc1` the Potency was “inactive”.
